Structures are written as SMILES. Values without a mark were called inactive. Results filed as inconclusive are left out. A call without a number means that no potency is given here. Activity calls are given as the source filed them. Calls follow the shape of the dose curve; as a rule, active = well fitted curve in the direction sought with a large enough effect; inconclusive = small, poorly fitted or top-dose-only effect, or another doubt; inactive = no such curve, though single readings can be large; an effect the other way counts as inactive or inconclusive.

Experiment [1] has as its target Cytochrome P450 3A4 (Homo sapiens) (UniProt P08684). As to the kind of experiment: qHTS Assay for Inhibitors and Substrates of Cytochrome P450 3A4 (AID 884). Also: potency is read from the fitted curve at half-maximal effect; nearly all actives have a fitted effect of over 50% in size. As to conditions: recombinant CYP3A4, Luciferin-PPXE luminescence; series mostly up to 57.1 µM. An outline of the steps:
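20 nM human CYP3A4 with 25 uM Luciferin-PPXE (at KM) in 200 mM KPO4, preincubated 10 min with compound; NADPH regeneration started a 60 min RT reaction. Luciferin detected by luminescence, normalized to 57 uM ketoconazole as full inhibition.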
For orientation: qHTS replaces the single test concentration by a dilution series.

Experiment [2] shares this target. As to the kind of experiment: qHTS Assay for Activators of Cytochrome P450 3A4 (AID 885). Also: nearly all actives have a fitted effect of over 65% in size. As to conditions: recombinant CYP3A4, Luciferin-PPXE luminescence, 60 min; series mostly up to 57.1 µM. In short, it runs like this:
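Quantitative HTS format: compounds preincubated with 20nM human CYP3A4 and Luciferin-PPXE substrate at KM, reaction started by NADPH regeneration, stopped after 60 min, luciferase luminescence read 20 min later.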

Sequence of Cytochrome P450 3A4 (Homo sapiens) (P08684 whole entry, looked up): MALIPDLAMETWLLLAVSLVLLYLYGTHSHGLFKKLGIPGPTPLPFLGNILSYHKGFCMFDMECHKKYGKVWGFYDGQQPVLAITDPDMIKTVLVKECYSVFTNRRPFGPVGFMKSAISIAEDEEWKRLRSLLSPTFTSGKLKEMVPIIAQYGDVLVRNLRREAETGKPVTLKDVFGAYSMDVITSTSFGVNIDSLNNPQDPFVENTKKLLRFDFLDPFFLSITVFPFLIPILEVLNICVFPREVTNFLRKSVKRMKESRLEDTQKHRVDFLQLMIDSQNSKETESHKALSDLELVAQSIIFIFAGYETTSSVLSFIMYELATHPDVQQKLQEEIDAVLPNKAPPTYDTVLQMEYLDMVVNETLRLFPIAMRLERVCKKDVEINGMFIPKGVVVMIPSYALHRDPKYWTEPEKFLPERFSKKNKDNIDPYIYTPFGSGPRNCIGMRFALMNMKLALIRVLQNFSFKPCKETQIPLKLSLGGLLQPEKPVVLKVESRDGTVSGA

As for `CCCCNc1nc(C)nc2c1nc(-c1ccccc1)n2CC(C)(C)CN(C)C`, in experiment [1], the Potency is 10 µM (active). For the same molecule, the Potency result in experiment [2] is “inactive”.

The values above are taken from PubChem BioAssay (NCATS).
